Only some compounds are listed: those with a hit (about 6.5% of all), similar ones and a draw of the others.
HCMV inh – inhibitors of human cytomegalovirus; HFF cells, HCMV-luciferase reporter, 72 h; hits give low values; activity change, negative = inhibition, % at 57.5 µM; 4.5% of 410,000 active; AID 1259415; in the data active = activity change below about -60%; inconclusive = no clear call, values can overlap the other calls; inactive = above about -39%
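Inhibition of viral replication was scored as loss of reporter luminescence in HFFs infected with HCMV-luciferase (MOI 1 PFU/cell) for 72 h; compounds tested at 2 doses, normalized to buffer and Salinomycin controls.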
Vaccinia mCherry – inhibitors of vaccinia virus infection (mCherry reporter signal) | Vaccinia virus mCherry reporter infection, fluorescence | Potency, µM (doses to about 36.5 µM), inactives show at the highest dose activity change, negative = inhibition, actives largely listed as inhibitors | 0.63% of 310,000 active; calls by dose curve; tested in A549 cells; also: potency is read from the fitted curve at half-maximal effect; nearly all actives have a fitted effect of over 35% in size
Lassa entry inh – inhibitors of Lassa virus binding or cell entry; Lassa virus pseudotype entry inhibition, cell reporter; Potency, µM (top dose mostly 37.9 µM), for inactives: at the highest dose activity change, negative = inhibition, most hits filed as inhibitors; 1.2% of 300,000 active; AID 540256; calls by dose curve; tested in HEK293 cells; also: potency is read from the fitted curve at half-maximal effect; nearly all actives have a fitted effect of over 50% in size
VACV Venus inh – vaccinia inhibition (Venus reporter) | Vaccinia virus Venus reporter expression, fluorescence | Potency, µM (doses to about 36.5 µM), without a hit: top-dose activity change, negative = inhibition, actives largely listed as inhibitors | 0.46% of 330,000 active; calls by dose curve; tested in A549 cells; also: potency is read from the fitted curve at half-maximal effect; nearly all actives have a fitted effect of over 30% in size
Marburg entry inh – inhibitors of Marburg virus binding or cell entry; Marburg virus pseudotyped entry inhibition, cell reporter; Potency, µM (top dose mostly 37.8 µM), for inactives: at the highest dose activity change, negative = inhibition, actives largely listed as inhibitors; 1.8% of 300,000 active; calls by dose curve; tested in HEK293 cells; also: potency is read from the fitted curve at half-maximal effect
FMDV inh – blocks foot and mouth disease virus; FMDV antiviral cell-based qHTS; Potency, µM (titrated, usually from 57.9 µM), for inactives: at the highest dose activity change, negative = inhibition, hits mostly inhibitors; 1.2% of 410,000 active; calls by dose curve; tested in HEK293T cells; also: read-out not given here; potency is read from the fitted curve at half-maximal effect; nearly all actives have a fitted effect of over 45% in size
Numbers without * were called inactive; i = inactive; ? = inconclusive; · = no result given; ! = not confirmed by another sample; [ ] = another dose, or the depositor's remark. % is scaled to controls: 0 for no effect and ±100 for the full control effect.

SMILES	HCMV inh	Vaccinia mCherry	Lassa entry inh	VACV Venus inh	Marburg entry inh	FMDV inh
Cc1ccc(-n2cnc3c(sc4nc(N5CCOCC5)c5c(c43)CCCC5)c2=O)cc1	-35.1	·	·	·	·	?
CCOC(=O)N1CCC(NC(=O)C2CCCN(Cc3nc(-c4cccc(Cl)c4)oc3C)C2)CC1 (stereo not given)	-66.6*	?	·	?	·	14.1µM*
COc1cccc(/C=C/C(=O)c2c(O)cc(C)oc2=O)c1O	-97.1*	-23.9%	-10.7%	-10.6%	?	20µM*
O=Nc1ccc2oc(=O)ccc2c1	·	·	?	·	12.6µM*	·
COc1cc2c(cc1OC)C1C(=O)c3c(cc4c(c3O)C=CC(C)(C)O4)OC1CO2 (stereo not given)	·	4.4%	·	12.0%	·	?
CC(C)N(C(=O)[C@H]1C[C@H](CC(=O)NCC23CC4CC(CC(C4)C2)C3)C(=O)N2CCc3c([nH]c4cc(-c5ccco5)ccc34)[C@]12C)C(C)C	-21.2	28.2µM*	·	?	·	-26.0%
Cc1ccc(C(=O)/C=C/Nc2ccccn2)cc1	?	-5.6%	0.631µM*	-13.3%	?	2.51µM*
CC(=O)Nc1ccc(N(C(=O)c2ccco2)C(C(=O)NC2CCCCC2)c2ccccc2)cc1 (stereo not given)	-63.8*	i	?	-14.1%	?	40.9%
CC[C@H](C)[C@H]1CNC(=O)C(=O)N1CC1CCN(CCc2ccccc2)CC1	-25.6	-9.2%	·	3.0%	·	-26.2%
CC(=O)Nc1ccc(S(=O)(=O)Nc2cccc(-c3ccc(N4CCCCCC4)nn3)c2)cc1	49.8	-13.8%	-23.9%[46.1 µM]	-1.6%	·	50.0%
Cc1cc(C)c(NC(=O)c2cc3c(=O)n4ccccc4nc3n2C)c(C)c1	-79.3*	-2.6%	-22.9%[46.1 µM]	-29.0%	·	?
COc1ccc(/C=N/N2CCN(Cc3ccc(C)cc3)CC2)cc1Br	-39.7	·	·	·	·	-16.1%
CCN(CC)S(=O)(=O)c1ccc(N2CCOCC2)c(NC(=O)c2ccc(N3CCCC3=O)cc2)c1	-29.8	-12.1%	?	-18.4%	?	-24.2%
Cc1ccccc1CN(CC(=O)Nc1cccc([N+](=O)[O-])c1)S(=O)(=O)c1ccc(Cl)cc1	-37.5	?	?	?	?	39.8µM*
O=C(C1CCN(c2ncnc3c2nc2n3CCCCC2)CC1)N1CCN(c2ccccc2F)CC1	-64.1*!	i	-6.9%[46.1 µM]	-18.0%	·	?
CCCOc1c(Br)cc(/C=N/O)cc1OC	-2.8	·	-15.2%	?	10µM*	0.0%
COc1ccc(CCCNC(=O)C2(C)Cc3c(-c4ccc5c(c4)OCO5)ccnc3O2)cc1 (stereo not given)	-25.1	?	·	?	·	?
COc1ccc(OC)c(N2C(=O)/C(=C/c3ccco3)C(=O)NC2=S)c1	·	1.6%	-8.1%	9.3%	10µM*	-28.5%
CC(C)Cc1nc2cc(NS(=O)(=O)N(C)C)cc(C(=O)N3CCOCC3)c2n1C	·	-12.5%	·	-5.2%	·	25.9%
CCOC(=O)C1Nc2ccc(C(F)(F)F)cc2C2c3ccccc3CC12 (stereo not given)	64.3	?	·	?	·	28.2µM*
O=C(NCc1cccc(Cl)c1)O[C@H]1CC[C@@]23CCCN2C(=O)CCC[C@H]3[C@H]1Cc1ccccc1	-0.4	·	·	·	·	·
CN1\C(=C/C=C/C=C/C=[N+](C)C)C(C)(C)c2ccccc21	1.6	·	?	·	?	15.8µM*
CCN1CCN(C(c2nnnn2Cc2ccc3c(c2)OCO3)C(C)C)CC1 (stereo not given)	56.9	·	4.1%	·	-3.2%	-6.9%
CCn1c(SCC(=O)Nc2cccc(C)c2)nc2ccccc2c1=O	-32.0	5.3%	-22.0%[46.1 µM]	-1.8%	?	-6.2%
COc1ccc(C(=O)OCC(=O)c2ccc(C3CCCCC3)cc2)cc1	?	-10.0%	2.24µM*	-3.7%	?	?
SMILES	HCMV inh	Vaccinia mCherry	Lassa entry inh	VACV Venus inh	Marburg entry inh	FMDV inh
COc1cc(=O)n2c(c1C(=O)NCc1ccc3c(c1)OCO3)CCN(C(=O)c1cccc(F)c1)CC2	·	-5.5%	·	-0.4%	·	-11.6%
COc1ccc2c(c1)[C@@H](NS(C)(=O)=O)[C@H](C)[C@@H](c1ccccc1)N2Cc1cccc(F)c1	-8.8	·	·	·	·	·
Nc1ncnc2c(C3OC(CO)C(O)C3O)c[nH]c12 (stereo not given)	-97.5*	0.282µM*	?	0.251µM*	?	0.0%
Cc1ccc(/C=N/NC(=O)c2cccnc2)s1	-5.0	i	-16.5%[46.1 µM]	-3.3%	0.7%[46.1 µM]	9.7%
CCc1c(C)nc2ncnn2c1N1CCCC(C(=O)NCCc2ccc(OC)cc2)C1 (stereo not given)	-68.1*	·	-19.6%	·	-18.9%	?
O=[N+]([O-])c1cccc(NC(=S)Nc2nc(-c3ccc(Cl)cc3Cl)cs2)c1	-87.3*	·	·	·	·	·
Cc1cc2nc3c(=O)[nH]c(=O)nc-3n(C)c2cc1C=O	·	·	·	·	·	15.8µM*
O=C(CCl)N=c1sccn1Cc1ccc(Cl)cc1Cl	-99.4*	i	?	-14.0%	?	?
CCCCN(Cc1ccco1)C(=O)C1CCCN(c2ncnc3c2nc2n3CCCCC2)C1 (stereo not given)	-92.9*	?	?	-28.1%	?	-24.8%
COc1cccc(/C=C2\SC(=O)N(CCC(=O)NNC(=O)c3cccc(Cl)c3)C2=O)c1	6.7	i	1.58µM*	-7.0%	-18.5%	12.5%
Cc1cc(C2=NNC(=NC3CCCCC3)SC2)c(C)n1-c1c(C)n(C)n(-c2ccccc2)c1=O	-21.8	-20.6%	2.6%	-29.7%	-41.0%	-0.6%
COc1ccc(N(C(=O)CNC(=O)c2ccco2)C(C(=O)NCC2CCCO2)c2ccccc2)cc1 (stereo not given)	0.0	-7.5%	?	-1.6%	1.6%[46.1 µM]	-17.2%
CCOc1ncccc1C(=O)NCCc1c[nH]c2ccccc12	-66.5*	-10.7%	14.1%	-14.2%	15.2%[46.1 µM]	3.3%
O=C1C2C3C=CC(CC3)C2C(=O)N1c1ccccc1 (stereo not given)	-15.4	·	·	·	·	-5.6%
N#Cc1cc2c(nc1S(=O)(=O)Cc1ccccc1)CCCC2	-63.1*	-8.2%	1.2%	-13.0%	13.5%	12.4%
Oc1c(N=Nc2ccc(F)cc2)ccc2ccccc12	96.8	?	?	7.5%	?	14.1µM*
CC(=O)N1CC(=O)N2[C@@H](CO)[C@H](c3ccc(Br)cc3)[C@@H]2C1	-35.2	·	·	·	·	·
Cc1cc(C)c2nc(NC(=O)c3ccc4c(=O)n5c(nc4c3)CCCCC5)sc2c1	-71.5*	i	·	-21.8%	·	-25.9%
COc1ccc2c(c1)OC(C)CN(CCNC(=O)c1cc3cc(F)ccc3[nH]1)C2 (stereo not given)	·	-13.2%	·	-10.1%	·	16.8%
Cc1ccsc1/C=N/NC(=O)c1c[nH]c2ccccc12	151.8	?	10.7%	-27.3%	8.9%	44.7%
O=C(NCc1cccnc1)c1cccc(Cl)c1	-60.9*	·	-8.1%	-21.9%	0.0%	-1.2%
Cc1nc(C(F)(F)F)c(C(=O)N/N=C(\N)c2ccccn2)s1	-33.5	2.51µM*	?	?	?	2.8%
Cc1cc(Cn2cnc3c2C[C@@H](C(=O)O)N(C(=O)C(c2ccccc2)c2ccccc2)C3)ccc1N(C)C	·	·	·	·	·	-15.6%
Cc1cc(C)cc(OCC(O)CN2CCC(CN3C(=O)c4cccc5cccc(c45)C3=O)CC2)c1 (stereo not given)	-101.4*	?	·	?	-0.9%	?
Cc1cc(OC(C)C)nc(-c2ccccc2O)n1	-22.1	·	8.7%	·	6.1%	0.2%
